From PubChem BioAssay
This excerpt belongs to a sample that is enriched for hits.
Pf Dd2 inh: qHTS Primary assay for Inhibitors of Plasmodium falciparum Dd2 growth in vitro | Potency, µM (titrated, usually from 28.9 µM), for the others: at the highest dose activity, negative = inhibition, actives largely listed as inhibitors | P. falciparum Dd2 growth, SYBR Green, 72 h | actives 4.3% (n = 120,000) | AID 1347417, 2020; active = well fitted inhibition curve with a large enough effect;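 also: plate controls were DMSO vehicle for no effect and reference drug for full effect; nearly all actives have a fitted effect of over 65% in size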
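Infected erythrocytes (Dd2, 0.3% parasitemia, 2.5% hematocrit final) are added to compound in RPMI-1640/Albumax II medium, grown 72 h at 37C in low oxygen, then lysed with saponin/Triton-X containing SYBR Green and read by fluorescence.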
An asterisk follows results filed as active; i = inactive; [ ] = another dose, or the depositor's remark. Potency is read from the fitted curve at half-maximal effect.

SMILES	Pf Dd2 inh
CCOc1cc(-c2c(-c3ccccc3)ncn2CCNC(C)=O)ccc1OC	-24%
CCOc1ccccc1NC(=O)Cn1c(=O)n(CCCCC(=O)NCCCOC)c(=O)c2ccccc21	-25%
CCS(=O)(=O)N1CCC2(CC1)CN(C(C)=O)CC2COC (stereo not given)	17%
O=C(Nc1ccc(C2(C(=O)NCc3ccc4c(c3)OCO4)CCCCC2)cc1)C1CC1	13µM*
O=c1[nH]c(C2CCCN(CC3CCCCC3)C2)nn1-c1ccccc1 (stereo not given)	i
Cc1nc(-c2ccc(F)cc2)n(CC(=O)Nc2ccc(C(C)C)cc2)c(=O)c1CCO	7.1µM*
Cc1nc(C(C)NC(=O)c2coc(COc3cccc(F)c3F)n2)cs1 (stereo not given)	-9%
COCCn1c(CNC(=O)c2cc([N+](=O)[O-])ccc2Cl)nc2cccnc21	-21%
Cc1ccc2nc(-c3ccccc3O)c(Nc3ccccc3C)n2c1	1.4µM*
COCCNC(=O)C(NC(=O)c1ccc(OC)cc1)C1CCN(C(=O)c2ccccc2)CC1 (stereo not given)	6%
CCCc1nn2c(=O)cc(COC(=O)c3ccco3)nc2s1	33%
COCC(=O)NC1CCC12CCN(C(=O)Nc1ccc3c(c1)OCCO3)CC2 (stereo not given)	-10%
COCCn1c(=O)[nH]c2cc(C(=O)N3CCN(c4ccccc4)CC3)ccc2c1=O	-5%
O=C(NC1C[C@H]2CC[C@@H](C1)N2C(=O)CCc1ccccc1)c1ccncc1 (stereo not given in full)	-11%
CCn1cc(C(=O)N2CCN(c3cc(C)ccc3C)CC2)c(=O)c2cc(S(=O)(=O)N3CCCCC3)ccc21	12%
C=CCn1cc2c3c(cccc31)[C@H](CC(C)C)N[C@H](C(=O)NCCCN1CCCC1=O)C2	i
COc1ccc(CN2C(=O)[C@@H]3C[C@@H](CN3C(C)C)Oc3ccccc32)cc1	26%[44.1 µM]
Cc1nn2c(c1-c1cccnc1N1CCOCC1)N(CC1CC1)CCC2	i
N#Cc1cccc(NC(=O)O[C@@H]2CO[C@H]3[C@@H]2OC[C@@H]3Nc2nccc(-c3ccc4c(c3)OCO4)n2)c1	-21%
Fc1ccc(-c2cnc([C@@H]3COCCN3Cc3ncc[nH]3)[nH]2)cc1	i
CN(Cc1ccccc1)C(=O)CN1C(=O)CSc2ccc(S(=O)(=O)N3CCOCC3)cc21	i
CNC(C)c1ccc(OC(F)(F)F)cc1 (stereo not given)	2%[76.6 µM]
Cc1nn2c(c1-c1ccccc1Oc1ccccc1)N(C(=O)c1ccc(F)cc1)CCC2	i
CC(C)NC(=O)O[C@@H]1CC[C@]2(C)C(CC[C@@H](O)[C@H]2CC(=O)NCc2ccco2)[C@]1(C)CO (stereo not given in full)	-11%
Cc1oc2c(c1C(=O)N1CCSCC1)CN(Cc1cccc(F)c1)CC2	11µM*
SMILES	Pf Dd2 inh
Cc1ccc2c(c1)c(=O)c1ccccc1n2CCCC(=O)Nc1c(F)cccc1F	64%
CN(c1ncccc1CNC(=O)c1ccc2c(c1)OCO2)C1CCCCC1	i
Cn1c(=O)c2c(-c3ccccc3Cl)n(Cc3ccc(Cl)cc3)cc2n(C)c1=O	-24%
CCOc1ccc(S(=O)(=O)c2cn(C)c3ccccc3c2=O)cc1	0%
CN1C(=O)c2ccccc2Sc2ccc(NC(=O)Cc3c(F)cccc3Cl)cc21	-17%
COc1ccc(C(=O)N2CCCc3nc(C)nc(-c4ccc(O)cc4)c3C2)cc1	-13%
O=C(NCc1csc(-c2cnccn2)n1)[C@H]1CCC[C@H](O)C1	-11%
Cc1cc2nc3n(c(=O)c2n1CC(=O)Nc1ccc(Cl)cc1F)CCCCC3	-3%
Clc1ccc(-c2cnc([C@@H]3COCCN3Cc3ccccc3)[nH]2)s1	i
N#C/C(=C/c1ccccc1Cl)c1nc2ccccc2c(=O)[nH]1	19%
CCOC(=O)C1(C)C=C(Nc2cccc(C(=O)O)c2)C(=O)N1c1cccc(C(=O)O)c1 (stereo not given)	23%
CC(=O)c1ccc(NC(=O)c2nc(-c3ccccc3)n(-c3ccc(Cl)cc3)n2)cc1	-19%
Cc1ncccc1C(=O)N1CC[C@@H]2CN(S(C)(=O)=O)[C@@H]2C1	24%
O=C(Cn1c(=O)oc2ccccc21)N1C[C@@H](CO)[C@H](c2ccccn2)C1	-2%
O=C(Nc1cccc(Cl)c1)[C@@H]1C[C@@H](c2ccc(F)cc2)N([S+](=O)([O-])c2ccccc2)C1	-3%
COCC1CN(C)CC12CCN(Cc1cc(Br)ccc1F)CC2 (stereo not given)	3.5µM*
Cc1ccc2nc(N(Cc3cccnc3)C(=O)c3ccc4c(c3)OCCO4)sc2c1	i
CCCC(=O)N1Cc2ccccc2CC2(CCCCN2CC)C1 (stereo not given)	10µM*
Cc1ccc(-n2ncc(C(=O)NCCCN3CCCCC3)c2C2CCN(C(=O)OC(C)(C)C)CC2)cc1	10µM*
COC[C@@H]1CN(Cc2ccc[nH]2)C[C@H]1c1ccncc1	33%
CC(C)OCc1cc(CN2CCN(c3cccc(C(F)(F)F)c3)CC2)c(O)c2ncccc12	1.4µM*
CC(C)(C)OC(=O)N1CCC(c2c(C(=O)O)cnn2-c2ccc(F)cc2F)CC1	5%
CCOC(=O)c1cc(OC(=O)c2ccc(OC)cc2)n(-c2ccccc2)n1	-10%
CCOC(=O)COc1ccc(C2C(C(=O)OC)=C(C)NC3=C2C(=O)c2ccccc23)cc1Cl (stereo not given)	-6%
CCCCN1C(=O)c2ccccc2C(C(=O)NCCC)C12CCCCC2 (stereo not given)	i
SMILES	Pf Dd2 inh
CC(C)CCNC(=O)N1CC(c2nnc(-c3ccncc3)o2)C2(CCOCC2)C1 (stereo not given)	20%
COc1ccccc1CN1C[C@@H]2C[C@H]1C(=O)Nc1ccccc1O2	-8%[44.1 µM]
CC(C)(C)C(=O)N1CCn2c(nnc2[C@@H]2C[C@@H](O)CN2Cc2ccccc2)C1	22%
COc1cc(C(=O)N2CCN(CCc3ccccn3)CC2)cc(OC)c1OC	2.8µM*
CCn1ncc(CN2CCCC23CCN(c2cc(C)nc4ccccc24)CC3)c1C	2µM*
Cc1ccccc1-c1cc(O)c2c(c1)CN(Cc1ccoc1)CCO2	11µM*
O=C(C1CCC(CNS(=O)(=O)c2cccs2)CC1)N1CCN(c2ccc(Cl)cc2)CC1 (stereo not given)	13µM*
COCC1CN(C(C)=O)CC12CCN(S(=O)(=O)c1ccccc1)CC2 (stereo not given)	22%
C#CCNC(=O)C1CCc2nnc(CNC(=O)c3cccnc3)n21 (stereo not given)	7%
CCNC(=O)N1CCC(N2C(=O)C(OCC3CC3)C23CCCCC3)CC1 (stereo not given)	i
CCC1Oc2ccc(NC(=O)c3c(F)cccc3F)cc2CN(Cc2ccc3c(c2)OCO3)C1=O (stereo not given)	i
CC1(C)[C@H](Cc2cc(CN3CCN(c4ccccc4)CC3)on2)C[C@@H]1NCC1CC1	i
NCc1ccccc1Oc1ccc(F)c(Cl)c1	11µM*
CCSC1=NC2(CCN(C(=O)NC3CCCCC3)CC2)N=C1c1ccc(OC)cc1	7.1µM*
COCc1cc(NCCSCc2ccccc2C)ncn1	-19%
CC1CCN(S(=O)(=O)c2ccc3c(c2)N(CC(=O)N(C)Cc2ccccc2)C(=O)CO3)CC1	-13%
Cn1nc(-c2ccccc2F)c2cc(C(=O)N3CCN(c4ccccc4F)CC3)sc21	25%
COc1ccc(N2CCN(c3ncnc4c3cnn4-c3ccc(C)c(Cl)c3)CC2)cc1	40%
Cn1cnnc1CC1CCN(C(=O)Nc2ccc3c(c2)OCCO3)C1 (stereo not given)	i
